Our source for the growth values is PubChem BioAssay (NCI).

The structures appear in SMILES notation. About 83,000 compounds went through this panel and 20% of them were active in at least one assay; those are over-represented in the sample as a whole.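 A percent growth of 40 corresponds to 60% growth inhibition; 0 means no net growth; -100 means all cells died. Active threshold: below 10.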 Values without a mark were called inactive. The source made the active and inactive calls.

Test systems include T-47D breast; BT-549 breast; MDA-MB-435 melanoma; SW-620 colon; MCF7 breast; HCT-116 colon; HCC-2998 colon; KM12 colon.
Common to all, as to experiment: NCI-60 one-dose screen, 48 h (100 = growth as untreated, 0 = no growth, -100 = all killed)
Common to all, as to settings: 10 µM unless noted

As for `Cc1ccc(NC2CC(=O)N(c3c(C)cc(C)cc3C)C2=O)c(C)c1` (stereo not given), the growth in the test with T-47D breast is 99.4%; in the test with BT-549 breast it was 113%; with MDA-MB-435 melanoma, 103%; with SW-620 colon, 101%; with MCF7 breast it was 92.9%; in the test on HCT-116 colon, 105%. Also, the growth with HCC-2998 colon is 112%; in the test with KM12 colon it was 102%.
With `OCC1OC(n2cnc3c(Cl)ncnc32)CC1O` (stereo not given), the growth was 92.1% with T-47D breast; 114% with BT-549 breast; 104% in the test with MDA-MB-435 melanoma; 98.7% in the test on SW-620 colon; 95.2% in the test on MCF7 breast; 94.1% in the test with HCT-116 colon. In addition, the growth in the test with HCC-2998 colon is 108%; in the test on KM12 colon, 107%.
As to `Cn1c2ccccc2c2c3c(c4c5cccnc5[nH]c4c21)C(=O)N(O)C3=O`, the growth was 16.4% with T-47D breast; 44.6% with BT-549 breast; 64.3% in the test with MDA-MB-435 melanoma; 45.4% with SW-620 colon; 12.9% in the test on MCF7 breast; 36.3% in the test with HCT-116 colon. Further, the growth with HCC-2998 colon was 54.4%; in the test on KM12 colon, 65.9%.
Consider `CN(C)CCCCC(C(=O)CBr)(c1ccccc1)c1ccccc1`, for which the growth in the test with T-47D breast was -54.2% (active); in the test on BT-549 breast, 24.3%; in the test on MDA-MB-435 melanoma, 36.3%; with SW-620 colon, -49.7% (active); with MCF7 breast, 3.55% (active); in the test with HCT-116 colon, -60.1% (active). In addition, the growth was 71.7% with HCC-2998 colon and 68.8% in the test on KM12 colon.
Regarding `CCc1nnc(NC(=O)c2ccoc2COc2ccccc2)s1`, the growth was 45.7% in the test with T-47D breast; 51.2% with BT-549 breast; -26.1% (active) with MDA-MB-435 melanoma; 24% with SW-620 colon; 24% in the test with MCF7 breast; 30.6% with HCT-116 colon. For the same compound, the growth with HCC-2998 colon was 69%; in the test on KM12 colon, 31.6%.
Turning to `Cc1cc(N(CCCNc2ccnc3cc(Cl)ccc23)Cc2ccco2)nc(N2CCN(C)CC2)n1`, the growth with T-47D breast is 23.6%; in the test on BT-549 breast it was 50.2%; in the test on MDA-MB-435 melanoma, -5.06% (active); in the test with SW-620 colon it was 33.6%; in the test with MCF7 breast it was 29%; in the test with HCT-116 colon it was 28.3%. Moreover, the results for the growth with HCC-2998 colon and with KM12 colon were 86.9% and 63.3%, respectively.
Regarding `Fc1ccc(Nc2nc(Nc3ccc(-c4nc5ccccc5[nH]4)cc3)nc(N3CCCC3)n2)cc1`, the growth in the test on T-47D breast is 44.6%; in the test on BT-549 breast it was 85.1%; with MDA-MB-435 melanoma, 98.1%; in the test on SW-620 colon, 0.692% (active); with MCF7 breast, 32.7%; in the test on HCT-116 colon it was -53.6% (active). The growth was 55.7% with HCC-2998 colon and 83.8% in the test with KM12 colon.
In the case of `Cn1c(=O)c2c(ncn2CC(=O)Nc2ccc(S(N)(=O)=O)cc2)n(C)c1=O`, the growth was 93.2% in the test with T-47D breast; 92.8% with BT-549 breast; 108% in the test with MDA-MB-435 melanoma; 103% in the test with SW-620 colon; 98.6% with MCF7 breast; 92.7% in the test on HCT-116 colon. The results for the growth in the test on HCC-2998 colon and with KM12 colon were 114% and 101%, respectively.
Turning to `Cc1cc(Nc2ccc(F)cc2)nc(N2CCN(c3ccnc4cc(Cl)ccc34)CC2)n1`, the growth in the test with T-47D breast is 10.8%; in the test on BT-549 breast it was 47.5%; with MDA-MB-435 melanoma, 13.2%; with SW-620 colon, 23.1%; in the test with MCF7 breast it was 9.35% (active); in the test on HCT-116 colon, 4.86% (active). Further, the values for the growth with HCC-2998 colon and with KM12 colon were 25.8% and 21.6%, respectively.
As to `COc1ccc(-c2n[nH]nc2-c2cc3ccccc3s2)cc1O`, the growth is 43.8% in the test with T-47D breast; 24.1% with BT-549 breast; -32.9% (active) with MDA-MB-435 melanoma; 26.6% in the test on SW-620 colon; 19.7% with MCF7 breast; 18.2% in the test on HCT-116 colon. For the same compound, the growth in the test on HCC-2998 colon is 29.2%; in the test with KM12 colon, 22.7%.
Take `C/C(=N/NC(N)=S)C(=O)O`: the growth in the test with T-47D breast was 28.6%; in the test with BT-549 breast, 102%; in the test with MDA-MB-435 melanoma it was 85.8%; in the test with SW-620 colon, 77.6%; with MCF7 breast it was 26.2%; in the test on HCT-116 colon, 10.6%. The growth in the test with HCC-2998 colon is 94.3%; in the test on KM12 colon, 109%.
Turning to `Cc1ccc(N(CC(=O)Nc2ccc(S(=O)(=O)N3CCC(N4CCCC4)CC3)cc2)S(=O)(=O)c2ccc(Cl)cc2)cc1`, the growth was -37.2% (active) in the test with T-47D breast; 74.1% with BT-549 breast; -87.6% (active) with MDA-MB-435 melanoma; -46.8% (active) in the test on SW-620 colon; 14.2% in the test with MCF7 breast; -70.5% (active) with HCT-116 colon. In addition, the figures for the growth in the test with HCC-2998 colon and with KM12 colon were -48.9% (active) and 24.5%, respectively.
Consider `NC(=O)NCC1CCCCC1`, for which the growth was 97.7% with T-47D breast; 104% with BT-549 breast; 102% in the test on MDA-MB-435 melanoma; 108% with SW-620 colon; 90.6% in the test on MCF7 breast; 106% in the test with HCT-116 colon. For the same compound, the growth is 95.5% in the test with HCC-2998 colon and 102% in the test with KM12 colon.
As for `CCOc1ccc(NC(=O)c2ccoc2COc2ccccc2)cc1`, the growth in the test with T-47D breast is 108%; in the test with BT-549 breast it was 109%; in the test with MDA-MB-435 melanoma it was 103%; in the test on SW-620 colon it was 104%; in the test with MCF7 breast it was 95.9%; in the test on HCT-116 colon it was 93.6%. The growth with HCC-2998 colon is 109%; with KM12 colon, 98.8%.
For the compound `COc1ccccc1-n1cnc(N)c1C(=O)c1cc(OC)c(OC)c(OC)c1`, the growth in the test on T-47D breast is 49.8%; in the test on BT-549 breast, 47.1%; in the test with MDA-MB-435 melanoma, -15% (active); in the test with SW-620 colon it was 23.7%; with MCF7 breast, 12.4%; in the test with HCT-116 colon, 24.5%. Besides, the growth with HCC-2998 colon was 61.7%; with KM12 colon it was 16.1%.
